A selection: hits, their analogues and other compounds. The true share with any hit is near 2.9%.
pPAFAH FP inh = inhibitors of human plasma PAF acetylhydrolase (pPAFAH) | Q13093 | recombinant pPAFAH, FP-rhodamine probe fluorescence polarization | inhibition, % at 3.39 µM | 1.5% of 330,000 active | AID 463082;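 active means inhibition above the mean inhibition across the screen plus 3 SD, cut at about 25% in these data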;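 further: inhibitors block binding of the rhodamine activity-based probe so polarization drops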
PAFAH1B2 FP inh = PAFAH1B2 (human) inhibition. P68402. recombinant PAFAH1B2, FP-rhodamine activity probe, fluorescence polarization. inhibition, % at 3.39 µM. 1.2% of 340,000 active. AID 492953;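 active means inhibition above the mean of all tested compounds plus 3 SD, cut at about 24% in these data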
Target sequence (P68402 whole entry, looked up): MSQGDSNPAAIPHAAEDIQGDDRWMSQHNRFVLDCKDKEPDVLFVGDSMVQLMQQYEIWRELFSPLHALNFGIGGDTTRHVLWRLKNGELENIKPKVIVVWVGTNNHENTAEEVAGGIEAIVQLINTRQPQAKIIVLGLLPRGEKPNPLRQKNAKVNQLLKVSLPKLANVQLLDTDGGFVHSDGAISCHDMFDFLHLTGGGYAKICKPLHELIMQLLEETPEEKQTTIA
PAFAH2 FP inh = inhibitors of human PAFAH2; Q99487; recombinant PAFAH2, FP-rhodamine activity probe, fluorescence polarization; inhibition, % at 3.39 µM; 0.99% of 340,000 active;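 active means inhibition above the mean over all tested compounds plus 3 SD, cut at about 30% in these data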;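 further: inhibitors block probe labeling of enzyme so polarization drops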
LYPLA2 counter = blocks human lysophospholipase 2, a PME1 counter-screen | O95372 | 0.38% of 320,000 active | recombinant LYPLA2, FP-Rh probe fluorescence polarization | inhibition, % at 5.9 µM;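 active means inhibition above the screen-wide mean plus 3 SD, limit set per campaign, cut at about 26% in these data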
LYPLA1 inh = counter-screen for PME1 inhibitors: inhibitors of human LYPLA1; 0.16% of 320,000 active; inhibition, % at 5.9 µM; recombinant LYPLA1, FP-Rh probe fluorescence polarization; AID 2174; O75608;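 active means inhibition above the mean of all tested compounds plus 3 SD, set per campaign, cut at about 14% in these data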;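 further: inhibitors block serine hydrolase probe labeling of LYPLA1 so polarization falls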
PAFAH1B3 FP inh = inhibitors of human PAFAH1B3; 0.28% of 340,000 active; recombinant PAFAH1B3, FP-rhodamine probe, fluorescence polarization; inhibition, % at 3.39 µM; Q15102; AID 492972;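 active means inhibition above the screen-wide average of all tested compounds plus 3 SD, cut at about 25% in these data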
Target sequence (Q15102 whole entry, looked up): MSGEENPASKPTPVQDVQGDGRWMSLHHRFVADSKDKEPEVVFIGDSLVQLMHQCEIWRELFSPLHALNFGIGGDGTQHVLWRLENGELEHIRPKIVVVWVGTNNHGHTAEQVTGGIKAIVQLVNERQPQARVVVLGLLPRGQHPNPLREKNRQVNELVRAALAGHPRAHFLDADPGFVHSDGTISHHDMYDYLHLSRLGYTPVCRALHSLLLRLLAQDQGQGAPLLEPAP
A number is an active result.

Screening O=c1c2ccc(Cl)cc2[nH]c(=S)n1CCC1=CCCCC1 returned pPAFAH FP inh inactive, PAFAH1B2 FP inh inactive, PAFAH2 FP inh inactive, LYPLA2 counter inactive, LYPLA1 inh inactive and PAFAH1B3 FP inh inactive.
`COc1cc(NC2=Nc3cccc4cccc2c34)cc(OC)c1OC` gave pPAFAH FP inh inactive, PAFAH1B2 FP inh inactive, PAFAH2 FP inh inactive, LYPLA2 counter inactive, LYPLA1 inh inactive and PAFAH1B3 FP inh inactive.
Cc1ccc(N2CCN(CCc3nc4cc(NC(=O)c5ccco5)ccc4n3C)CC2)cc1 was read as pPAFAH FP inh inactive, PAFAH1B2 FP inh inactive, PAFAH2 FP inh inactive, LYPLA2 counter inactive, LYPLA1 inh inactive and PAFAH1B3 FP inh inactive.
`COc1ccc(NS(=O)(=O)c2cccc(C(=O)OCC(=O)c3c(N)n(C)c(=O)n(C)c3=O)c2)cc1` gave pPAFAH FP inh 29.2, PAFAH1B2 FP inh inactive, PAFAH2 FP inh inactive and PAFAH1B3 FP inh inactive.
`COC(=O)C1=C(C)N(CCCC(=O)O)C(=O)NC1c1cc2c(cc1[N+](=O)[O-])OCO2` (stereo unspecified) gave pPAFAH FP inh 29.6, PAFAH1B2 FP inh inactive, PAFAH2 FP inh inactive, LYPLA2 counter inactive, LYPLA1 inh inactive and PAFAH1B3 FP inh inactive.
`CCn1c(SCc2nc3ccccc3[nH]2)nnc1-c1cnccn1` gave pPAFAH FP inh inactive, PAFAH1B2 FP inh inactive, PAFAH2 FP inh inactive, LYPLA2 counter inactive, LYPLA1 inh inactive and PAFAH1B3 FP inh inactive.
`CC(=O)OC[C@]12CC[C@H]3[C@@](C)(CC[C@H]4C(C)(C)CCC[C@]34C)[C@@H]1C[C@H](C1=CC(=O)O[C@@H]1OC(C)=O)O2` gave pPAFAH FP inh 44.9.
Screening CC1CCN(S(=O)(=O)c2ccc(NC(=O)[C@@H]3CCCN3C(=O)c3cccs3)cc2)CC1 returned pPAFAH FP inh 24.7, PAFAH1B2 FP inh 37.1, PAFAH2 FP inh inactive, LYPLA2 counter inactive, LYPLA1 inh inactive and PAFAH1B3 FP inh inactive.
`O=C(Cc1ccccc1)Nc1ccc(N2CCCC2)cc1` gave pPAFAH FP inh 33.4, PAFAH1B2 FP inh inactive, PAFAH2 FP inh inactive, LYPLA2 counter inactive, LYPLA1 inh inactive and PAFAH1B3 FP inh inactive.
`O=C(COc1ccccc1)N1CCN(S(=O)(=O)c2ccc(Cl)cc2)CC1` gave pPAFAH FP inh inactive, PAFAH1B2 FP inh 30.6, PAFAH2 FP inh inactive, LYPLA2 counter inactive, LYPLA1 inh inactive and PAFAH1B3 FP inh inactive.
Screening COc1ccc(NC(=O)[C@@H]2CCCN2C(=O)c2cccs2)cc1S(=O)(=O)N1CCCCC1 returned pPAFAH FP inh inactive, PAFAH1B2 FP inh inactive, PAFAH2 FP inh inactive, LYPLA2 counter inactive, LYPLA1 inh inactive and PAFAH1B3 FP inh inactive.
Screening CCCCn1c2ccccc2c2nnc(SCCN3CCCCC3)nc21 returned PAFAH1B2 FP inh inactive, PAFAH2 FP inh inactive and PAFAH1B3 FP inh inactive.
For Cc1cccc(Oc2sc(C(=O)c3ccccc3)c(N)c2C#N)c1 the results were pPAFAH FP inh 26, PAFAH1B2 FP inh inactive, PAFAH2 FP inh inactive, LYPLA2 counter inactive, LYPLA1 inh inactive and PAFAH1B3 FP inh inactive.
For COc1ccc(CNC(=O)CNC(=O)[C@@H]2Cc3ccccc3CN2)cc1 the results were pPAFAH FP inh inactive, PAFAH1B2 FP inh inactive, PAFAH2 FP inh inactive, LYPLA2 counter inactive, LYPLA1 inh inactive and PAFAH1B3 FP inh inactive.
For COc1ccc(NS(=O)(=O)c2cccc(C(=O)OCC(=O)N3CCN(c4ccc(OC)cc4)CC3)c2)cc1 the results were pPAFAH FP inh 27.7, PAFAH1B2 FP inh inactive, PAFAH2 FP inh inactive, LYPLA2 counter inactive, LYPLA1 inh inactive and PAFAH1B3 FP inh inactive.
NC1=NC(=O)/C(=C\c2ccco2)S1 was read as pPAFAH FP inh 30.1, PAFAH1B2 FP inh inactive, PAFAH2 FP inh inactive, LYPLA2 counter inactive, LYPLA1 inh inactive and PAFAH1B3 FP inh inactive.
COc1ccc(-n2c(NC(=O)c3ccco3)c(C#N)c3nc4ccccc4nc32)cc1 was read as pPAFAH FP inh inactive, PAFAH1B2 FP inh inactive, PAFAH2 FP inh inactive, LYPLA2 counter inactive, LYPLA1 inh inactive and PAFAH1B3 FP inh inactive.
Cc1cccc(NC(=S)N2CCN(C(=O)c3ccco3)CC2)c1 was read as pPAFAH FP inh inactive, PAFAH1B2 FP inh inactive, PAFAH2 FP inh inactive, LYPLA2 counter inactive, LYPLA1 inh inactive and PAFAH1B3 FP inh inactive.
Cc1c(Cl)cccc1NC(=O)Cn1c(-c2ccc(F)cc2)noc1=O was read as pPAFAH FP inh inactive, PAFAH1B2 FP inh inactive, PAFAH2 FP inh inactive, LYPLA2 counter inactive, LYPLA1 inh inactive and PAFAH1B3 FP inh inactive.

Screening results as filed in PubChem.
